Screening data from PubChem BioAssay.
NOMO-1 viab = STK33 inhibitor candidate reducing NOMO-1 cell viability; NOMO-1 AML viability, CellTiter-Glo luminescence, 72 h; inhibition, % (no concentration beside the values); actives 7.5% (n = 37,000); AID 2330; in the data active means inhibition above about 80%
STK33 inh = blocks human STK33 kinase activity; Q9BYT3; ADP-Glo luminescence, MBP substrate; inhibition, % at 12.5 µM; actives 0.44% (n = 27,000); AID 2322; in the data active means inhibition above about 20%
Target sequence (Q9BYT3 whole entry, looked up): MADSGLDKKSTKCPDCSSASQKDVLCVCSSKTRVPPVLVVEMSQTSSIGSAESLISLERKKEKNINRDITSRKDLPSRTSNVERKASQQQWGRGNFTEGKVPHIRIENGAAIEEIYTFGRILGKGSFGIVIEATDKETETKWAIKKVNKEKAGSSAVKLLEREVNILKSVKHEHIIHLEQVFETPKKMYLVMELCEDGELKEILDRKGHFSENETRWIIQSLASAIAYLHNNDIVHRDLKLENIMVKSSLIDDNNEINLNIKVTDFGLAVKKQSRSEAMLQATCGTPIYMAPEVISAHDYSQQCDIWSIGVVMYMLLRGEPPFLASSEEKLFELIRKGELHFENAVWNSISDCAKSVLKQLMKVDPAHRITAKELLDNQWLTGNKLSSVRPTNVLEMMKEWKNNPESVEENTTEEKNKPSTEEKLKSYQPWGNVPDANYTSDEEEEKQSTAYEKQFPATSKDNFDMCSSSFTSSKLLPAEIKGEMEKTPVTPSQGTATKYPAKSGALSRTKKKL
PD-1 reversal = reversal of PD-1 mediated T-cell inhibition; AID 2316; 29,000 tested, under 10 active; primary human CD4 T cells, PD-L1 beads, CellTiter-Glo 96 h; activation, % (test concentration not listed); call rule not given here;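 further: 0% = median vehicle wells and 100% = positive control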
* hit, by the source's call; ? = inconclusive; · = no result shown. Many of the other results were omitted from the sample, so hits are more common in it than they were.

SMILES	NOMO-1 viab	STK33 inh	PD-1 reversal
C[C@@H]1CN([C@@H](C)CO)C(=O)Cc2cc(NC(=O)Nc3ccc(C(F)(F)F)cc3)ccc2O[C@@H]1CN(C)Cc1ccncc1	116*	-1	-4
COc1cccc2c1C(c1ccc3c(c1O)C(=O)CC(C)C3O)OC2=O (stereo not drawn)	5	-5	1
COC1=CC(=O)O[C@@H](CCc2ccccc2)[C@H]1O	4	-2	-1
O=C(CCc1ccc(O)cc1)CC(O)CCc1ccc(O)c(O)c1 (stereo not drawn)	85*	0	1
COc1ccc(CN(C)C[C@@H]2Oc3ccc(NS(=O)(=O)c4cccs4)cc3CC(=O)N([C@H](C)CO)C[C@H]2C)cc1	16	-1	·
C[C@H](CO)N1C[C@H](C)[C@H](CN(C)Cc2ccncc2)Oc2ccc(NC(=O)Nc3cccc4ccccc34)cc2CC1=O	125*	·	·
O=C(O)CCNc1cc(Cl)ccc1Oc1ccc(Cl)cc1	1	·	0
COc1ccc(NC(=S)N(C)Cc2c(C)nn(C)c2C)c(OC)c1	12	0	1
C=C(C)C(=O)O[C@H]1[C@H]2C(=C)C(=O)O[C@@H]2C[C@@H](C)[C@@H]2O[C@@H]2C(=O)[C@](C)(O)[C@@H]1OC(=O)C(=C)C	119*	-1	-10
C[C@H]1[C@H]2OC3=C(C(=O)OC3(C)O)C(=O)[C@]1(C)[C@H]1CCCC[C@]1(O)[C@H]2O (stereo partly drawn)	12	-1	-2
CC(C)NC(=O)Nc1ccc2c(c1)CC(=O)N([C@@H](C)CO)C[C@@H](C)[C@@H](CN(C)Cc1ccc(Oc3ccccc3)cc1)O2	89*	2	-3
CC1(C)NC(=S)N(c2ccccc2)N1	31	·	0
C[C@H](CO)N1C[C@H](C)[C@H](CN(C)Cc2ccc(Cl)c(Cl)c2)Oc2ccc(NS(=O)(=O)c3ccc(Cl)cc3)cc2CC1=O	102*	3	1
COc1ccc2c(c1OC)C(=O)OC2[C@H]1c2c(cc3c(c2OC)OCO3)CCN1C (stereo partly drawn)	37	-2	·
O=C(CSc1nnc(-c2ccccc2)o1)Nc1cccc(Br)c1	7	3	·
C[C@@H]1CN([C@@H](C)CO)C(=O)c2cc(NC(=O)Cc3cn(C)c4ccccc34)ccc2O[C@H]1CN(C)Cc1ccc(Cl)c(Cl)c1	97*	4	-2
COc1cc(S(=O)(=O)NCc2ccccn2)ccc1Br	-15	1	·
COc1cccc(OCC(=O)Nc2ccc(-c3nc4ccccc4[nH]3)cc2)c1	1	-2	-3
O=C(CSc1nnnn1-c1ccccc1)Nc1ccc(Cl)c(C(=O)O)c1	21	3	2
C[C@@H]1CN([C@H](C)CO)C(=O)Cc2cc(NS(=O)(=O)c3cccs3)ccc2O[C@@H]1CN(C)Cc1ccc(-c2ccccc2)cc1	34	-1	-2
COc1ccc(-c2cc(=O)c3c(OC)cc(OC)cc3o2)cc1	-7	1	·
COC(=O)CSc1nc(N(C)C)nc(N(C)C)n1	31	-6	1
Cc1ccc(F)cc1NC(=O)CSc1nnnn1-c1ccccc1	21	-2	·
C[C@@H]1CCCCO[C@@H](CN(C)CC2CCCCC2)[C@@H](C)CN([C@H](C)CO)C(=O)c2cc(NS(=O)(=O)c3ccc(Cl)cc3)ccc2O1	97*	1	-12
O=C(CSc1nnc(-c2cccs2)n1-c1ccc(Cl)cc1)c1ccc(Cl)cc1	22	2	·
SMILES	NOMO-1 viab	STK33 inh	PD-1 reversal
CC(=O)O[C@H]1CC[C@@]2(C)C(CC[C@]3(C)C2C(=O)C=C2C4[C@@H](C)[C@H](C)CC[C@]4(C(=O)O)CC[C@]23C)C1(C)C (stereo partly drawn)	8	-7	2
CCN(CC)C(=S)Oc1ccc(I)cc1	-4	·	1
C[C@@H]1CN([C@@H](C)CO)C(=O)c2cccc(NC(=O)Nc3ccc(F)cc3)c2O[C@H]1CN(C)Cc1ccc(C(F)(F)F)cc1	103*	·	-7
COc1cccc(C(=O)c2sc3nsc(SCc4ccccc4)c3c2N)c1	18	·	-8
C[C@@H]1CN([C@@H](C)CO)C(=O)Cc2cc(NC(=O)Nc3ccc(C(F)(F)F)cc3)ccc2O[C@@H]1CN(C)Cc1ccc(C(F)(F)F)cc1	124*	0	·
N#Cc1c(-c2cccs2)cc(-c2ccc(C(=O)O)cc2)nc1SCc1cccs1	35	·	0
CC(C)(C)N1C(=O)c2ccccc2C1=O	-2	·	1
C[C@@H]1CN([C@@H](C)CO)C(=O)c2cccc(NC(=O)Nc3ccc(F)cc3)c2O[C@@H]1CN(C)Cc1ccc(C(F)(F)F)cc1	88*	·	-3
COc1ccc(CN2C(=O)C(O)(CC(=O)c3ccc4c(c3)CCCC4)c3ccccc32)cc1OC (stereo not drawn)	47	4	-2
C[C@@H]1CN([C@H](C)CO)C(=O)Cc2cc(NC(=O)CCCCCC(=O)Nc3ccccc3N)ccc2O[C@@H]1CN(C)C	48	·	2
C#C[C@]1(O)CCC2C3CCc4cc(O)ccc4C3CC[C@@]21C (stereo partly drawn)	107*	-7	·
CN(C)/C=C/C(=O)c1ccsc1	48	·	-2
FC(F)(F)c1ccc(-c2nnc(SCc3ccncc3)n2Cc2ccco2)cc1	20	·	0
COc1cc(OC)c(-c2c(OC)cc(OC)cc2OC)c(OC)c1	16	-1	·
Nc1cc(N)nc(SCC(=O)N2CCN(c3ccc(Cl)cc3)CC2)n1	34	-6	2
O=C(CCN1CCCCC1)Nc1ccc(Cl)cc1	-16	·	0
C[C@H](CO)N1C[C@H](C)[C@@H](CN(C)Cc2ccc(C(=O)Nc3ccccc3N)cc2)Oc2c(NC(=O)C3CCOCC3)cccc2C1=O	23	·	1
C[C@@H]1CN([C@H](C)CO)C(=O)Cc2cc(NC(=O)Cc3cn(C)c4ccccc34)ccc2O[C@@H]1CN(C)Cc1ccc(Oc2ccccc2)cc1	116*	-1	-9
O=C1NCc2c1c1c3ccccc3[nH]c1c1[nH]c3ccccc3c21	97*	64*	-4
O=C(CSc1nc2ccccc2s1)Nc1cc(Cl)cc(Cl)c1	29	1	·
CC(=O)c1ccc(NC(=O)CSc2nc(C)cc(C)c2C#N)cc1	24	-2	2
CNc1cc2ncnc(Nc3cccc(Br)c3)c2cc1N	97*	3	6
Cc1cc(C(=O)SCc2ccccc2)nn1Cc1c(Cl)cccc1Cl	32	2	-2
O=C1C2=C(NC(=S)NC2c2ccccc2)c2ccccc21 (stereo not drawn)	114*	2	-11
COC1CC(OC(O)C(O)C(O)C(O)C(O)CO)c2c(cc3cc(C)oc(=O)c3c2O)OC1=O (stereo not drawn)	14	-2	1
O=C(NCC(c1ccccc1)c1c[nH]c2ccccc12)Nc1ccc(Cl)cc1 (stereo not drawn)	?	0	-1
c1coc(-c2nnc(C3CCCCC3)o2)c1	-18	·	1
CC1=C(C(=O)OCCc2ccccc2)C(c2ccc(N(C)C)cc2)NC(=S)N1 (stereo not drawn)	11	·	-5
